CYP2C9 inh = blocks human cytochrome P450 2C9; P11712; CYP2C9 Supersomes, luciferin-H conversion, luminescence; inhibition, % at 5 µM; hit rate 20% among 96,000; AID 777;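 active means blocking of liver enzyme CYP2C9 beyond about 50% at 5 µM, limit read from the data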
CYP2C19 inhib = blocks human cytochrome P450 2C19 | AID 778 | inhibition, % at 5 µM | P33261 | CYP2C19 Supersomes, luciferin-H EGE luminescence, 30 min | hit rate 21% among 96,000;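 active means CYP2C19 inhibition above a set limit at 5 µM in the primary screen, cut at about 50% in these data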
Target sequence (P33261 whole entry, looked up): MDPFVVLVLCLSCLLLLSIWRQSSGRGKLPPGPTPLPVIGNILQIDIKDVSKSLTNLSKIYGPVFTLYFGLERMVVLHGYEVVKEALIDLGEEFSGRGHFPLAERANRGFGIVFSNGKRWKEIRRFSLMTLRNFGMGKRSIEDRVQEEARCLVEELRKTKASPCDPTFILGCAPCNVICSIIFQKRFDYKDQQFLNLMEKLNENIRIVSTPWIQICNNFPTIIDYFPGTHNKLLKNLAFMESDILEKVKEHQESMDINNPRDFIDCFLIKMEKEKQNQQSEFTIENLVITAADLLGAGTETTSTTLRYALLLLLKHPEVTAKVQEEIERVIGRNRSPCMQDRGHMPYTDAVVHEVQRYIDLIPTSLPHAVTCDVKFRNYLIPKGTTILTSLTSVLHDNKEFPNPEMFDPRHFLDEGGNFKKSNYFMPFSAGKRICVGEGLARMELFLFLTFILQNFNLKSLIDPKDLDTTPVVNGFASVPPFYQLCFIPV
CYP2C19 act = activators of human cytochrome P450 2C19. P33261. recombinant CYP2C19, luciferin-H EGE luminescence; hits give high values; 0 = fully inhibited enzyme, 1 = untreated enzyme. activation factor at 5 µM. 96,000 tested, under 10 active. AID 1025;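 active means activation factor of at least 2 at 5 µM in the primary screen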
PostGolgi ctrl = yeast control strain growth, post-Golgi counter-screen. efflux-deficient yeast background strain, growth absorbance A615, 16 h. AID 738. hit rate 5% among 98,000. inhibition, % at 10 µM
CYP2C9 act = activators of human CYP2C9. hit rate 1.4% among 96,000. AID 1024. recombinant CYP2C9, luciferin-H conversion, luminescence; hits give high values; factor 1 = untreated enzyme, 0 = blocked. activation factor at 5 µM;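 active means activation factor of 2 or more for CYP2C9 at a 5 µM dose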
PostGolgi yeast = growth inhibition of a yeast mutant, post-Golgi transport screen; hit rate 0.9% among 98,000; AID 739; post-Golgi transport phenotypic cell assay; inhibition, % at 10 µM;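 further: yeast cells grown in 1536-well plates; yeast grown about 18 h at 30C before absorbance read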
Hits are given with their value; - = inactive; . = not tested or not shown. Compounds with a hit are over-represented: about 32% of the library has one in this group of screens. Unless noted, no stated cut-off is given here; in the data, active means inhibition above about 30%; inactive means the rest.

SMILES	CYP2C9 inh	CYP2C19 inhib	CYP2C19 act	PostGolgi ctrl	CYP2C9 act	PostGolgi yeast
CC(=O)OCCCCON1C(=O)c2ccccc2C1=O	-	-	-	-	-	-
O=C(COC(=O)C1(c2ccccc2F)CCCC1)N1CCOCC1	-	-	-	-	-	-
O=[N+]([O-])c1cc(/C=N/OCc2c(Cl)cccc2Cl)ccc1N1CCOCC1	-	-	-	-	-	-
CN1CCCN(C2C3CC4CC(C3)CC2C4)CC1 (stereo not given)	-	-	-	-	-	-
Cc1[nH]c2ccccc2c1C(=O)CN1CCCCC1CCO (stereo not given)	-	-	-	-	-	-
Cc1ccc(N=C(c2cccs2)N2CCOCC2)cc1	-	73	-	-	-	-
COc1cc2c(cc1OC)C1=C(C#N)CN(C3CCCCC3)CN1CC2	52	68	-	-	-	-
COc1cccc(C(=O)Nc2cccc(SC)c2)c1	-	87.0	-	30.2	-	-
CC1CCCC(C)N1C(=O)c1cc(F)c(F)cc1Cl (stereo not given)	-	59	-	37	-	-
CC(=O)Nc1nc(S(=O)(=O)c2ccc(C)cc2)c(Cl)s1	-	55	-	-	-	-
Nc1cccc(Cl)c1N1CCOCC1	-	-	-	-	-	-
CCOCCCNS(=O)(=O)c1ccc(-n2cnnn2)c(OC)c1	-	88.6	-	-	-	-
CCCc1cc(=O)[nH]c(SCC(N)=O)n1	-	-	-	-	-	-
CCc1ccccc1NC(=O)CSc1nc2ccccc2n1CC(=O)N(C)C	56	79	-	-	-	-
O=C(c1cccs1)N1CCN(c2ncccn2)CC1	-	-	-	-	-	-
Cc1nn(Cc2ccccc2Cl)c(C)c1NC(=O)c1noc2c1CCCCC2	53.8	-	-	-	-	-
CC(=O)Nc1ccc(C2Nc3ccccc3C(=O)N2C2CCCCC2)cc1 (stereo not given)	84	-	-	-	-	-
COc1ccc2c(c1)[nH]c1c(=O)n(Cc3ccccn3)cnc12	51	-	-	-	-	-
CC(=O)Nc1ccc(Nc2ncc([N+](=O)[O-])c(Nc3ccc(NC(C)=O)cc3)n2)cc1	-	-	-	-	-	-
Cc1ccc(C(C)C)c(OCC(=O)Nn2c(C)nc3ccccc3c2=O)c1	84.4	-	-	-	-	-
CS(=O)(=O)N(CCc1ccccc1)CC(=O)NCc1ccco1	-	66	-	-	-	-
O=C(COC(=O)c1cccnc1Nc1cccc(C(F)(F)F)c1)NCc1ccc2c(c1)OCO2	-	-	-	-	-	-
CC1=NC(C(F)(F)F)(C(F)(F)F)C2=C(CC(C)(C)CC2=O)N1Cc1ccco1	53.7	56.1	-	-	-	-
CCN(CC(=O)Nc1ccccc1C(=O)OC)S(=O)(=O)c1ccc(OC)cc1	-	65	-	40	-	-
O=C(OCC(=O)N1CCN(C(=O)c2ccco2)CC1)c1ccc(S(=O)(=O)N2CCCCC2)cc1	60	-	-	-	-	-
SMILES	CYP2C9 inh	CYP2C19 inhib	CYP2C19 act	PostGolgi ctrl	CYP2C9 act	PostGolgi yeast
O=C(NC1CCS(=O)(=O)C1)C12CC3CC(CC(C3)C1)C2 (stereo not given)	-	-	-	-	-	-
Cc1cc2c(=O)n(CC(=O)N3CCN(c4ccc(F)cc4)CC3)cnc2s1	-	-	-	-	-	-
COCCNC(=O)COc1cccc(Oc2ccccc2)c1	-	-	-	31	-	-
O=C1c2ccccc2C(=O)N1CCCc1nc(-c2ccccn2)no1	-	-	-	-	-	-
Cc1ccc(C2CC(=O)NC(SCC(=O)Nc3nccs3)=C2C#N)cc1 (stereo not given)	65	-	-	-	-	-
O=C1c2ccccc2C(Nc2ccccc2)N1c1ccc(Cl)cn1 (stereo not given)	-	-	-	-	-	-
CCN(CC)S(=O)(=O)c1ccc(C(=O)NCc2ccc(C)cc2)cc1	-	-	-	-	-	-
CCCCc1nc2ccccc2c(=O)n1NC(=O)c1c(O)c2cccc3c2n(c1=O)CCC3	53.2	-	-	.	-	.
Fc1cccc(Nc2cc(-n3cccn3)ncn2)c1	.	.	.	-	.	-
COC(=O)C1=C(C)Nc2ncnn2C1c1ccc(C)o1 (stereo not given)	-	-	-	-	-	-
CCCc1[nH]nc2c1C(c1ccc(OC)c(Cn3nnc4ccccc43)c1)C(C#N)=C(N)O2 (stereo not given)	62.5	-	-	-	-	-
O=c1[nH][nH]c(-c2ccccc2)c1C=Nc1cccc(Cl)c1	-	53	-	-	-	-
COc1ccc(-c2nc(N)nc(C)c2Oc2ccccc2Br)c(O)c1	94	85	-	79	-	56
Cc1cc(C)cc(OCC(=O)N(Cc2cccs2)C2CCS(=O)(=O)C2)c1 (stereo not given)	54	82	-	-	-	-
COC(=O)c1ccc(CN(c2ccc(C)cc2)S(=O)(=O)c2ccc3c(c2)OCCO3)o1	74	59	-	-	-	-
CN1CCN(Cc2nc3c(c(=O)[nH]c(=O)n3C)n2Cc2c(F)cccc2Cl)CC1	-	-	-	.	-	.
CC1CCCN(C(=O)C(Cc2ccccc2)n2cccc2)C1 (stereo not given)	-	67	-	-	-	-
COc1ccccc1NS(=O)(=O)c1cc([N+](=O)[O-])ccc1N/N=C/c1c[nH]c2ccccc12	-	-	-	31	-	-
O=C(COC(=O)c1ccccc1)NCC1CCCO1 (stereo not given)	-	-	-	-	-	-
N#CC1=C2SCN(c3ccccc3)CN2C(=O)CC1c1cccs1 (stereo not given)	83	50	-	-	-	-
COc1ccc(CCNC(=O)CSc2ncnc3c2oc2ccccc23)cc1OC	82.1	51.2	-	-	-	-
Cc1ccccc1OCCCCc1c(C)n[nH]c1C	50	65	-	46	-	-
CCCc1cc(C(=O)Nc2cc(OC)c(Cl)cc2OC)no1	-	-	-	-	-	-
O=C(Nc1cc(C(F)(F)F)ccc1-n1cncn1)c1ccc(-c2ccccc2)cc1	94.1	57.9	-	-	-	76.3
FC(F)(F)c1cccc(Sc2cc(C(F)(F)F)nc(-c3ccccn3)n2)c1	-	-	-	42.3	-	-
CC1(C)CC(=O)c2c(-c3cccs3)n[nH]c2C1	52	79	-	-	-	-
COc1ccc(-n2c(Cc3cccn3C)nnc2SCC(=O)Nc2ccccc2OC)cc1	-	-	-	-	-	-
COC(=O)c1ccc(CN2C(=O)NC3(CCCc4ccccc43)C2=O)o1 (stereo not given)	-	-	-	-	-	-
O=C(CCN1CCCC1)Nc1ccccc1	-	-	-	-	-	-

Screening results: PubChem, several laboratories
